This is an account of results in PubChem BioAssay AID1508600 (Functional Genomics Laboratory (NCATS/FGL), 2020).

Out of some 53,000 sequences screened, about 3,700 (7%) were called active. The sample as a whole holds a higher share of actives than the screen did. Values without a mark were called inactive.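 How the source made its calls: active means gene knockdowns whose robust z-score for IL-1 alpha signal is at least 2 or at most -2, so actives lie on both sides; inactive means the rest.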

The test is described as follows: Components of the Cytosolic LPS Sensing Pathway: Gene Identification via Genome-wide siRNA Screen.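 Further: robust z of the log signal after scaling to non-targeting control siRNA wells of the plate.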 To be noted: RAW264.7 macrophages, IL-1a HTRF, actives lie on both sides, screened at 100 nM (by protocol), cells primed 5 h with Pam3CSK4 first. Put shortly: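 Mouse macrophage line RAW264.7 is transfected with siRNA (100 nM final), grown 48h, primed with TLR ligand Pam3CSK4 5 h and given intracellular LipidA 24 h. IL-1a in supernatant is read by HTRF and viability by luminescence.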
A general note: In TR-FRET formats the signal depends on donor and acceptor labels being close together.
In the case of CCUUGUUGUGACAAGCUUUTT against Rchy1, the z-score was -0.362. As for GGACAAUGUGGUGCUGUCCTT against Slc34a3, the z-score was 0.492. With GGACUUCACAUUCUUGAGATT against A130010J15Rik, the z-score is -0.232. For GGAGAUCAACAGGAUUUUGTT against Gna15, the z-score was -1.35.

Regarding GCCACGACAACAAAUCCCATT against Lbr, the z-score was -2.62 (active). For the sequence GCAAGUUAAGGAUAUCAUGTT against Katna1, the z-score was 1.2. GGGUAGUUAUACAAACUAATT against Snapc5: the z-score is 1.53.

With CCUAUAUGACAAAAGACAGTT against Glra2, the z-score is -0.168.

For the sequence GGAGAGGAACAGGAACAGATT against Ankrd9, the z-score was 0.557. Turning to GCCCAGAAUAGACAAACCGTT against Wfdc15b, the z-score was -1.95. For the sequence GGGAGGAUACCUUCUAUGUTT against Atf6b, the z-score is -0.43. With CCACACUUCCCUUAUUUAATT against Arpc5, the z-score was 1.35. On to GUUCUGAAAAUAGAAUAAUTT against Vmn1r16, for which the z-score is 0.237. For the sequence CCAUCUGUAACGGAUCUGATT against Prorsd1, the z-score is 0.893.

With GGAUUUGAGGUUCAUAUAATT against Cdk20, the z-score is -2.48 (active).

As for GCCAGUAGUAGUAGAAUAATT against Gm4841, the z-score is 0.997. The result for GGCCAUUAAUUACUACGAGTT against Ttc21a reads 0.368; that for GCCUUGAACUAUGCAUAGATT against Eno2, 1.7; that for GGUCCCUUGAUGUCGAUUATT against Stt3b, -1.15. Take GGAGCUUUCAGCUAAGACATT against Rassf4: the z-score was 0.671.

For GCUCAUGUCUUAUUUGGAUTT against Klhl15, the z-score is -0.393. Turning to CGGUCAUUAAAACUUACAGTT against Hells, the z-score was 2.69 (active). With “GGAAAACUAACCAAAAUAGTT against F3”, the z-score was 1.45. Turning to GGAGCAUCUCUCCAGAUUGTT against Igsf9, the z-score is 0.567. Regarding GGCAAGAAAAACACUUUAUTT against Parp3, the z-score was 1.85.

In the case of GGAAAGAGGAAGAUAAAGUTT against 2310002L09Rik, the z-score is -1.17. For GGACAAAGAGGAAUGGAUATT against Tank, the z-score was -1.19.

In the case of GGGCCAAUAAAGAGGACAGTT against Aanat, the z-score is 2.38 (active).

Regarding GCACUCUGCCUGAAAUACCTT against Nlrp1a, the z-score was -0.376. The result for GGAAUGCUGAAGUAAAAAATT against Olfr1259 reads -0.808.

As for GGGCUUUCUUGGUUUUAUCTT against Depp1, the z-score was -0.377. Consider GGGAAGCACAAGGUUUAGUTT against Brca1, for which the z-score was 0.531.

As to GGACGCAGACAGGACAAAATT against Parp2, the z-score is 2.16 (active).

As for GGUAAUUAAUUCAAAGCAGTT against St8sia4, the z-score was -0.851. Take GGUUCACGGUUUAUAAAGUTT against Sgk3: the z-score was -0.652. As to GCCACAACUUAAUUUUCUGTT against Nav3, the z-score was -0.305. In the case of GGAGAAAAGGAAGUUGAGGTT against Bnip3l, the z-score was -1.76. As for GCCAAACACUCGACUCUAATT against Gm11733, the z-score was -0.823. The result for GCACUUAUACUACUUAGUUTT against Abca8a reads 2.4 (active); that for GCACUUCCGACUUUUUCACTT against Mettl24, -1.69; that for GGAACAAGUAAAAUUCGUCTT against Tssk2, 1.71. For GGAUAAAGUUUAAGGAUGGTT against Vmn1r40, the z-score was -0.43. Under GGAAAAAUACUCCAUAUUCTT against Enam stands 0.0353.

Turning to GGUGCUGAUUACAGUAGAATT against Pcdhga10, the z-score is 2.01 (active). Regarding GGUGGUUAUUUAUUGGUGATT against Sp6, the z-score is -0.272.

As for GUCAAAGCACCAUUUGAGUTT against Vmn1r8, the z-score was -0.842. Regarding CCAUCUACCAUAAACUGUATT against Spata6, the z-score is 0.175. Regarding GGGAAUGUCUGAAAGUCCCTT against Klhdc10, the z-score was 0.66.

Take GGAAUUACGAAGCUGUGUGTT against Cdkl3: the z-score is -2.36 (active). Take GGGAUUACCAAAAAGGCAUTT against Senp7: the z-score was 0.128. For the sequence GGGCAAGAAAGGUGUUUUGTT against Prdx5, the z-score was 0.432. Take GGAACAUGGCACUUUCGUGTT against Pcdh10: the z-score is 0.905. On to GGUUUGAAAGGAGAAAGAGTT against Col4a6, for which the z-score is 0.366.

Turning to UAUGACUCCACUCUUCUCUTT against Olfr1158, the z-score was -2 (active). As for GCCUCGAUCUGAUCUAGAGTT against Dbx2, the z-score is 0.291. The result for GGAAAUAUAUCUGAAAGGGTT against Sphkap reads 0.514.

Take GAACCAGACUAAGAACUGUTT against Cox6b1: the z-score is 5.31 (active). Regarding GGCUUAGUAUGUUGUAUUCTT against Fam241b, the z-score was 0.189.

As to “CCUCUUUCGACAAGAGCUCTT against Atp1a3”, the z-score is 0.904.

With GGACUAUGCCAAUGUCAGATT against Zfp763, the z-score is 0.0585. For GCCUUAACUAUAGUCCAGATT against Scn7a, the z-score was -0.928. Consider GGUUCGCCCUUGGAAAUGGTT against Dmap1, for which the z-score is -0.258.

With GCAGAAGUAUUACUGGAUGTT against Olfr572, the z-score was 0.841.

On to GGCUGGACACUGAGAAAAATT against Adcy4, for which the z-score was 1.63. For CCCGAUUACUGGAGUUAAATT against Kbtbd7, the z-score is 2.32 (active). Regarding GGGCUGCUGCUUAGCAAUCTT against Egln3, the z-score was -0.0783. The result for GGAGAACUUCAACAAUGUCTT against Tesc reads 0.46; that for CCUUCAUGCAACAGCUACUTT against Nckap5l, -2.57 (active). GGAGCCUGUCUUUUAUUGATT against Olfr938: the z-score was 0.0765. On to GGAAGGGCAAGUUAUGAAATT against Fgf14, for which the z-score was 0.0843. Under “GGAGUCGAAUCUUCUCUAATT against Taco1” stands -1.07. Take GCAUUUGAUGAAGACUCGATT against Barx2: the z-score is 0.467. In the case of GGCCGUUAUGUUUUACAAGTT against Dnajc19, the z-score is 0.00748. As for CCAACCUAAACAAUGCAUUTT against Actn4, the z-score was -0.431. Consider GCUGGAUAGCUAAAAUGAUTT against Gimap5, for which the z-score was -0.0294. Regarding CCAGUAAAAAUUGAAGGCUTT against Capza2, the z-score was 0.565. Under GGCCCAACCUUGGAUCUUUTT against Nudt22 stands 0.751; under GGUCUCAAGUUUUACAUUCTT against Prss35, 2.2 (active). For GGGCAUUUCUUCAGCUAAUTT against Tfec, the z-score is -1.04. GCGAAAUCUUUGUCACUAATT against Sertad4: the z-score was -0.201. The result for GGGCUCCUGGUUUAGUAAUTT against Zfp59 reads 1.04; that for GGAGAGAGAGAAGAAGGAUTT against Zmat2, -1.47; that for CCUGAAUGGACAAACAGGATT against Gm6460, -0.193. On to GGUUUGUGGUGGUAUUUAATT against Man2a2, for which the z-score is 2.47 (active). CCAAAUCCCAGAGUUAUUUTT against Htr2c: the z-score was 0.361.

With GGAGAGGAGUUCUUCAUUCTT against Adamts1, the z-score is -1.38. For GGAAAAAUUGCUUCUGACCTT against Rad51b, the z-score was -1.17.

Regarding GGUUUGCAAUAAUUUUCCCTT against Cyp2c66, the z-score is -0.0991.

GGUGCUCCUAUCCUGUUCATT against Lhfp: the z-score was -0.331. As to GGUUCUACAGAUGUUUUCUTT against Tnfrsf22, the z-score was 3.84 (active). As to GGAUUCACGAGCAUAAGCUTT against 1700020D05Rik, the z-score is -1.31.

In the case of CCUCACCAAACCUUGUUGATT against Cd300lg, the z-score was -1.57. Consider GGUCACUGUAAAAUGAACCTT against Odf2, for which the z-score is 1.48.

Regarding GGCAAUAUUUCAGAACCUGTT against Tfb2m, the z-score was 0.44. Turning to GCUGCUCAAUCGGAAAUACTT against Clk1, the z-score is -2.06 (active).

GUUUCUCCAUGGAGUCAUUTT against Psmb5: the z-score is -0.742.

In the case of CAACCGUUGUGGCCAUGACTT against Olfr59, the z-score is -0.332. Turning to CCACUGUUACCAUUAUAAUTT against Pramel4, the z-score was -0.594. Under CCUUCUAGUACAAAAGUUGTT against Jmjd1c stands 1.32. In the case of GGAACUUAGAAGUUUACAATT against Caml, the z-score was -0.0418. Turning to GGUUCUCAUACAUAAACAATT against Mri1, the z-score is -2.87 (active). As to GCCUUUAAUCAACCCAAGATT against Scd1, the z-score was -0.728. Regarding GGUGAAACCUGUCAUUCACTT against Dcdc2a, the z-score was -0.405. Consider GGUGAUAUCUUUCCAUCUUTT against Wiz, for which the z-score is -0.176. Take GGCAGUAACUUAAAACAGATT against Mecp2: the z-score is -0.139. Take GGACCAGACGAACAGUGAUTT against Surf2: the z-score is 2.28 (active). In the case of GGAUUAAUGUUUCCUGACUTT against Mturn, the z-score was 0.704.
